According to PubChem BioAssay (Tox21):
Unmarked numbers belong to inactive results. The source made the active and inactive calls. Unless noted, calls come from the whole dose curve.

Biological target: Thyrotropin-releasing hormone receptor (Homo sapiens) (UniProt P34981)
Assay: qHTS assay to identify small molecule antagonists of the thyrotropin-releasing hormone receptor (TRHR) signaling pathway (AID 1346877; active = well fitted inhibition curve with a large enough effect in the repeat runs, not every such curve was filed as active)
Settings: TRHR-HEK293, TRH-induced calcium fluorescence, antagonist mode; series mostly up to 51.3 µM; activity, negative = inhibition: at the top concentration
Summary of the method: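 Cells (TRHR-HEK293) are plated and kept 18 h at 37 °C/5% CO2. A calcium-sensitive dye is added for 2 h, compound follows for 5 min at room temperature, and TRH is then given at 1 nM final.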
% is set by controls: 0 for no effect and ±100 for the full control effect.

Sequence of Thyrotropin-releasing hormone receptor (Homo sapiens) (P34981 whole entry, looked up): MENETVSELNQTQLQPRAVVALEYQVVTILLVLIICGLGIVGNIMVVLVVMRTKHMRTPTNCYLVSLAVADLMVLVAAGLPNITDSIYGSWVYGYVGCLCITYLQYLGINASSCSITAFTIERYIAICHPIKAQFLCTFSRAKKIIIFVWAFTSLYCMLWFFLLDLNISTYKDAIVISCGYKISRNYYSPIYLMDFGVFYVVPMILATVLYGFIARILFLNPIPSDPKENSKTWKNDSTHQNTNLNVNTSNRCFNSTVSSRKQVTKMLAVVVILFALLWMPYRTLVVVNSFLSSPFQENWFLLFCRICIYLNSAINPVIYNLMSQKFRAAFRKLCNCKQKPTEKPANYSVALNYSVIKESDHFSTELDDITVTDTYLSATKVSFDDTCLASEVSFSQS

| Structure (SMILES) | activity, negative = inhibition | Potency |
| --- | --- | --- |
| CC1COc2c(N3CCN(C)CC3)c(F)cc3c(=O)c(C(=O)O)cn1c23 (stereo unspecified) | 0.848% [at 23.6 µM] | – |
| CCc1ccc(C(c2ccc(CC)cc2)C(Cl)Cl)cc1 | – | inactive |
| CCCCCCCCCCCCCC[P+](CCCC)(CCCC)CCCC | -23.9% | – |
| CCCCC/C=C/CC1CC(=O)OC1=O (stereo unspecified) | 0.228% | – |
| CCCC(=O)c1ccccc1 | 0.504% | – |
| O=C(OCc1ccccc1)c1ccc(O)cc1 | – | inactive |
| CCc1cc(C(C)(C)C)c(O)c(C(C)(C)C)c1 | – | inactive |
| CC(=O)CC(C)=O | -1.51% | – |
| NCCCCCC(=O)O | -3.47% [at 23.6 µM] | – |
| NNCCc1ccccc1 | – | inactive |
| Nc1nc2ccccc2[nH]1 | – | inactive |
| CC(C)(c1ccccc1)c1ccc(Nc2ccc(C(C)(C)c3ccccc3)cc2)cc1 | – | inactive |
| NC(N)=NC(=O)Cc1c(Cl)cccc1Cl | 0.844% [at 23.6 µM] | – |
| CC1=CC(=O)c2ccccc2C1=O | – | inactive |
| CCCNC(C)C(=O)Nc1ccccc1C (stereo unspecified) | -0.784% [at 23.6 µM] | – |
| NC(Cc1ccc(Cl)cc1)C(=O)O (stereo unspecified) | -6.16% [at 0.194 µM] | – |
| O=C1CC2(CCCC2)CC(=O)N1CCCCN1CCN(c2ncccn2)CC1 | – | inactive |
| Cc1ccc(-c2cc(C(F)(F)F)nn2-c2ccc(S(N)(=O)=O)cc2)cc1 | – | inactive |
| CC(=O)CC(=O)Nc1ccc2[nH]c(=O)[nH]c2c1 | -0.336% | – |
| O=C(O)c1cccc(C(=O)O)c1 | – | inactive |
| CCN1CCCC1CNC(=O)c1cc(S(=O)(=O)CC)c(N)cc1OC (stereo unspecified) | 0.725% [at 23.6 µM] | – |
| CCCCCCCCCCCCc1ccccc1O | – | inactive |
| CC(C)(C)NCC(O)c1cc(O)cc(O)c1 (stereo unspecified) | 11.8% [at 23.6 µM] | – |

Biological target: Thyrotropin-releasing hormone receptor (Homo sapiens) (UniProt P34981)
Assay: qHTS assay to identify small molecule agonists of the thyrotropin-releasing hormone receptor (TRHR) signaling pathway (AID 1346891);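 note: HEK293 cells expressing TRHR with calcium dye readout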
Settings: TRHR-HEK293 calcium fluorescence, agonist mode; series mostly up to 57.6 µM; activation: at the top concentration
Summary of the method: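 Agonist-mode calcium mobilisation screen: TRHR-transfected HEK293 cells cultured overnight (18 h), dye-loaded for 2 h at 37 °C, exposed to compounds, and monitored by fluorescence for 3 min.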

| Structure (SMILES) | activation | Potency |
| --- | --- | --- |
| CC1COc2c(N3CCN(C)CC3)c(F)cc3c(=O)c(C(=O)O)cn1c23 (stereo unspecified) | -0.0487% [at 26.5 µM] | – |
| CCc1ccc(C(c2ccc(CC)cc2)C(Cl)Cl)cc1 | – | inactive |
| CCCCCCCCCCCCCC[P+](CCCC)(CCCC)CCCC | 10.8% | – |
| CCCCC/C=C/CC1CC(=O)OC1=O (stereo unspecified) | 0.0213% | – |
| CCCC(=O)c1ccccc1 | -0.374% | – |
| O=C(OCc1ccccc1)c1ccc(O)cc1 | – | inactive |
| CCc1cc(C(C)(C)C)c(O)c(C(C)(C)C)c1 | – | inactive |
| CC(=O)CC(C)=O | 0.244% | – |
| NCCCCCC(=O)O | 0.363% [at 26.5 µM] | – |
| NNCCc1ccccc1 | – | inactive |
| Nc1nc2ccccc2[nH]1 | – | inactive |
| CC(C)(c1ccccc1)c1ccc(Nc2ccc(C(C)(C)c3ccccc3)cc2)cc1 | – | inactive |
| NC(N)=NC(=O)Cc1c(Cl)cccc1Cl | 0.177% [at 26.5 µM] | – |
| CC1=CC(=O)c2ccccc2C1=O | – | inactive |
| CCCNC(C)C(=O)Nc1ccccc1C (stereo unspecified) | -0.0942% [at 26.5 µM] | – |
| NC(Cc1ccc(Cl)cc1)C(=O)O (stereo unspecified) | 0.0344% [at 0.218 µM] | – |
| O=C1CC2(CCCC2)CC(=O)N1CCCCN1CCN(c2ncccn2)CC1 | – | inactive |
| Cc1ccc(-c2cc(C(F)(F)F)nn2-c2ccc(S(N)(=O)=O)cc2)cc1 | – | inactive |
| CC(=O)CC(=O)Nc1ccc2[nH]c(=O)[nH]c2c1 | -0.196% | – |
| O=C(O)c1cccc(C(=O)O)c1 | – | inactive |
| CCN1CCCC1CNC(=O)c1cc(S(=O)(=O)CC)c(N)cc1OC (stereo unspecified) | 0.023% [at 26.5 µM] | – |
| CCCCCCCCCCCCc1ccccc1O | – | inactive |
| CC(C)(C)NCC(O)c1cc(O)cc(O)c1 (stereo unspecified) | 2.29% [at 26.5 µM] | – |
